Measurements taken from PubChem BioAssay AID1628 (Sanford-Burnham Center for Chemical Genomics, 2009).
Among all 190,000 compounds or so, about 930 (0.49%) were called active.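 Rule for the calls: active = z-score of insulin promoter reporter brightness in nuclei below -3 at 5 µM, with at least 500 cells counted; inconclusive = wells with under 500 cells, flagged as toxic or sparse; inactive = the rest.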 The list shows a part of the results. Results with a measured potency or affinity are listed apart.

Test: insulin promoter down-regulators in MIN6 cells, imaging, high-content screening, mouse beta cells (AID 1628)
Conditions: MIN6 insulin promoter GFP reporter, at 5 µM, active compounds read low

z-score, active:
CCOC(=O)C(C)S(=O)(=O)c1ccc(C(F)(F)F)cn1 (stereo not given) -4.01, C=CCn1c(SCC(=O)Nc2nccs2)nnc1-c1cc2cccc(OC)c2o1 -3.45, CN(C)c1ccc(N/C=C/C(=O)c2ccc(F)cc2)cc1 -5.01, Cc1ccc(N2CCN(C3=NC(=O)/C(=C\c4cccs4)S3)CC2)cc1 -4.27, CCCNC(=O)Cc1cc(=O)[nH]c(=O)[nH]1 -3.04, Cc1ccc(C(=O)Nc2ccccc2C(=O)NCc2ccco2)cc1S(=O)(=O)N1CCCCC1 -3.27, CCCCn1nc2cc(C(=O)N(CC)c3ccc(OC)cc3)ccc2c1OCC -3.8, Cc1ccc(/C=N/Nc2ccc3ccccc3n2)o1 -3.22, COc1cc(-c2noc(C3CCCN(S(=O)(=O)c4cccc(Cl)c4)C3)n2)cc(OC)c1OC (stereo not given) -3.23, CC1Cn2c(nnc2C23CC4CC(CC(C4)C2)C3)S1 (stereo not given) -3.06, O=C(CN1CCN(Cc2ccc3c(c2)OCO3)CC1)N1CCc2[nH]c3ccccc3c2C1 -4.04, CC1CN(c2oc(COc3ccc(Cl)cc3Cl)nc2C#N)CC(C)O1 (stereo not given) -3.34, CCc1ccc2[nH]c(=O)c(CN(Cc3ccc4c(c3)OCO4)Cc3nnnn3C3CCCC3)cc2c1 -5.41, Cc1nc2c(c(=O)n1Cc1ccccc1Cl)c1nc3ccccc3nc1n2Cc1ccco1 -5.21, C[C@@H](C(=O)Nc1ccc2ccccc2c1)[C@H]1C[C@]1(C)[C@H](NC(=O)c1cnccn1)c1ccccc1 -4.74, CCOc1ccc(NC(=O)N2CCCC2C(=O)NCC2CCCO2)cc1 (stereo not given) -3.14, COc1cccc(-n2nc(C#N)c(Cl)cc2=O)c1 -3.8, C=CCc1ccccc1OCC(O)CN1CCN(CCN2C(=O)c3cccc4cccc(c34)C2=O)CC1 (stereo not given) -5.75, Cc1ccc(-n2nnnc2SC(C)C(=O)NCC(=O)Nc2ccc(F)c(F)c2F)c(C)c1 (stereo not given) -4.63, CN(C)Cc1nc2ccccc2c(=O)n1Cc1nc(C(C)(C)C)cs1 -4, CC(C)CCn1nc(C(=O)Nc2nc3c(s2)CCCC3)c2ccccc2c1=O -3.57, Cc1sc2nc(-c3cccs3)nc(N3CCCN(C)CC3)c2c1C -3.73, CC(C)(C)c1ccc(C(=O)c2c[nH]c(C(=O)NCC3CCCO3)c2)cc1 (stereo not given) -4.57, COc1ccccc1C(c1nnnn1Cc1ccccc1)N1CCN(c2nc3ccccc3s2)CC1 (stereo not given) -5.06, CCN(CC)CCN(Cc1cc2ccc(C)cc2[nH]c1=O)C(=O)NC1CCCCC1 -4.95, NC(=NCc1ccc2c(c1)OCO2)NC(=O)c1ccccc1 -3.43, COc1cc(OC)cc(-c2cc3nc4c(c(N5CCN(c6ncccn6)CC5)n3n2)CCCC4)c1 -3.61, O=C(C1CCC1)N1CCc2cc(S(=O)(=O)NCCN3CCN(c4ccccc4F)CC3)ccc21 -4.42, COc1ccc(-c2c[n+](CC(=O)N3c4ccccc4Sc4ccccc43)c3n2CCC3)cc1 -3.33, CCN(CC)S(=O)(=O)c1cccc(-c2nnc(SCCCC(=O)c3ccc(F)cc3)o2)c1 -4.17, COc1cc(C(=O)N/N=C(\c2ccccc2)c2ccccn2)cc(OC)c1OC -3.93, COc1ccc(C(NC(C)=O)c2ccc3cccnc3c2O)c(OC)c1 (stereo not given) -5.39, COC(=O)c1ccc(C(=O)Nc2cc(Cl)ccc2Cl)cc1NC(=O)c1ccc(N(C)C)cc1 -4.37, Cc1cccc(NC(=O)COc2cccc3c2CCN(Cc2ccccc2)C3=O)c1C -3.66, O=C(NNS(=O)(=O)c1ccc(F)cc1F)c1csc(-c2cccnc2)n1 -3.45, COc1ccc(S(=O)(=O)N2CCCCC2)cc1NC(=O)CSc1ncnc2ccccc12 -4.48

z-score, inactive:
CCCCN1C(=O)/C(=C/C=C2\SCCN2C)SC1=S 13.8, CN(C)c1ccc(/C=C2\N=C(c3ccc(Cl)c([N+](=O)[O-])c3)NC2=O)cc1 4.65, O=C(c1ccccn1)N1CCN(S(=O)(=O)c2ccc3ccccc3c2)CC1 3.58, COc1ccccc1-c1c(C)c(C)nc(N)c1C#N -0.95, Cc1nn(-c2ccccc2)c(C)c1NC(=O)CCl 3.88, Cc1ccc(-c2cn3cccnc3n2)cc1 2.84, O=C1N/C(=N/Nc2ccccc2)S/C1=C\c1ccccc1 3.19, N#C/C(=C/c1ccc(N2CCCCC2)o1)C(=O)NCCc1c[nH]c2ccccc12 17.5, COCCCn1cc(C(=O)c2cc(Br)ccc2O)cc(C#N)c1=O 2.45, CCn1c(SCC(=O)N2CCCC2)nnc1-c1ccc(N)cc1 1.98, COc1cc(C(C(=O)NC(C)(C)C)N(Cc2ccccc2)C(=O)c2cnccn2)cc(OC)c1OC (stereo not given) -0.06, Cc1cc(N/N=C/c2ccc([N+](=O)[O-])o2)nc2ccccc12 8.56, COc1ccc(-n2c(SCC(N)=O)nnc2-c2cccnc2)cc1 0.75, O=C1/C(=N\S(=O)(=O)c2cccs2)C([n+]2cccc(Cc3ccccc3)c2)=C([O-])c2ccccc21 6.82, CCOc1cc(N(CC)CC)ccc1/C=C(/C#N)c1nc2ccccc2[nH]1 8.11, Cc1ccc(C2CC(=O)NC(SCc3ccccc3)=C2C#N)o1 (stereo not given) 3.43, c1ccc(-c2cnn3c(-c4ccccc4)c(-c4ccccc4)nc3n2)cc1 17, CCN1/C(=C/C=C/c2oc3ccc4ccccc4c3[n+]2CC)Oc2ccc3ccccc3c21 17, O=c1oc2ccccc2c(NCc2cccc(F)c2)c1[N+](=O)[O-] 1.25, Cc1ccc(C)c(NC(=S)N2CCCCCC2)c1 0.89, CC(=O)Nc1sc(/C(C#N)=C\c2cccc(Cl)c2)nc1-c1ccc(C)cc1 15.6, CCC(C(=O)OCC(=O)Nc1cccc(S(=O)(=O)NC2=NCCCCC2)c1)c1ccccc1 (stereo not given) 3.98, CCC(Sc1nnc(C)s1)C(=O)Nc1nccs1 (stereo not given) 1.54, Cc1nnc(SCC2=C(C(=O)O)N3C(=O)C(NC(=O)Cn4nc(C)c(Cl)c4C)C3SC2)s1 (stereo not given) 1.08, Cn1ncc2c1ncn1nc(CCc3ccccc3)nc21 3.58, Cc1[nH]c2ccccc2c1Cc1nnc(SCC(N)=O)o1 4.82, COc1ccc(C2CC(=O)N(CCCN(C)CCc3ccc(OC)c(OC)c3)C2)cc1 (stereo not given) 1.63, CC(=O)Nc1cccc(C(=O)/C=C/c2ccc(N(C)C)cc2)c1 12.5, CN(C)S(=O)(=O)c1ccc(NC(=O)C2COc3ccccc3O2)cc1 (stereo not given) 2, COc1ccccc1CC(=O)NC1CC(C)(C)NC(C)(C)C1 3.65, Cc1csc(SCC(=O)Nc2ccc(S(=O)(=O)N3CCCC3)cc2)n1 0.21, O=C(/C=C/c1ccco1)NC(=S)Nc1ccccc1N1CCCC1 3.08, C=CCNC(=O)C1CCN(S(=O)(=O)c2ccc(Br)cc2)CC1 3.14, CC1(C)CCc2c([nH]c3ccccc3c2=O)O1 0.3, O=c1c(Cl)c2oc3ccccc3nc-2c2ccccc12 6.06, O=C(c1ccc2c(c1)OCO2)N1CCCC1 8.93, C=CCn1c(-c2oc3nc(-c4ccccc4)cc(-c4ccccc4)c3c2N)n[nH]c1=S 5.57, Cc1ccc(S(=O)(=O)/N=c2\ccc(Cl)cn2C(F)F)cc1 2.64, COc1cccc(NC2C=CS(=O)(=O)C2)c1 (stereo not given) 1.43, CCCn1nc2cc(C(=O)NCc3ccccc3)ccc2c1OCC 4.73, CCOC(=O)c1ccc2[nH]c3ccccc3c2c1 -0.27, O=C(CSc1ncn[nH]1)NCc1ccccc1 5.42, Cc1ccc(OCCN2CCN(C(=O)CCC(=O)Nc3nnc(C)s3)CC2)cc1 0.99, Cc1cc(C)nc(NS(=O)(=O)c2ccc(NC(=O)c3ccc4c(c3)OCO4)cc2)n1 -0.38, CCn1c2ccccc2c2nnc(SCC(=O)Nc3cc(C)on3)nc21 3.98, CCOc1ccc(NC(=O)NC2CC(=O)N(c3ccc(OC)cc3)C2)cc1 (stereo not given) 2.29, Cc1ccc2nc(NCCC(=O)O)nc(-c3ccccc3)c2c1 4.16, Oc1c(/C=C/C=C/C=Nc2ccccc2)sc(=S)n1Cc1ccccc1 3.27, O=C1c2cccc3c(N4CCCCC4)ccc(c23)C(=O)N1c1ccccc1O 4.51, S=c1[nH]c2ccc(Cl)cc2[nH]1 1.33, COc1cc(C)nc(N2CCCC(C(=O)Nc3cccc(Cl)c3C)C2)n1 (stereo not given) 3.87, Fc1ccc(OCCOCCNCC2CCCO2)cc1 (stereo not given) 1.23, CC1(C)NC(=O)N(CCCCOc2ccc3c(c2)CCC3)C1=O -1.15, O=[N+]([O-])c1ccc(Cc2nnc(-c3ccccc3Cl)o2)cc1 2.55, Cc1c(Cl)cccc1NC(=O)CN1CCN(CCN=CC2=C(O)CC(c3ccccc3)CC2=O)CC1 (stereo not given) 2.18, CN(C)CCCN(C(=O)COc1ccc(Cl)cc1)c1nc2ccc(F)cc2s1 1.61, COc1ccccc1-n1c(N)cc(=O)nc1SCC(=O)Nc1cc(C)on1 2.37, CCOC(=O)C1=C(C)NC(=O)NC1c1ccc(N2CCC(c3ccccc3)=N2)cc1 (stereo not given) 4.29, Cc1ccc(C(=O)NN2C(=O)/C(=C/c3cn(C)c4ccccc34)SC2=S)cc1 4.98
